TROY NFkB inh: TROY signaling inhibition | inhibition, % at 10 µM | AID 1347056 | 0.98% of 360,000 active | Q293 LMP1-TROYcd NF-kB luciferase reporter, 4 h;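 active means compounds whose plate-normalised and pattern-corrected inhibition of the luciferase reporter signal at the single screening dose is 50% or more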
MITF TRPM1 inh: reduces MITF-dependent TRPM1 promoter luciferase signal | inhibition, % at 12.5 µM | 0.83% of 330,000 active | SK-MEL-5 TRPM1 promoter luciferase, 24 h;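 active means mean inhibition across replicates of 60% or more, whatever share of single replicates reaches that level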
EBV LMP1 NFkB: Epstein-Barr LMP1 NF-kappaB reporter inhibition; 0.69% of 350,000 active; LMP1-induced NF-kappaB luciferase reporter cells, luminescence; inhibition, % at 12.5 µM; in the data active means inhibition above about 41%
TWEAK-Fn14 inh: inhibitors of TWEAK-Fn14 interaction signaling; TWEAK-stimulated Fn14 reporter cells, luciferase luminescence, 8 h; inhibition, % at 10 µM; 2% of 360,000 active; AID 1159606; in the data active means inhibition above about 50%
Peg3 prom inh: inhibitors of Peg3 promoter; AID 588405; inhibition, % at 20 µM; 1.7% of 360,000 active; HeLa PEG-Prom luciferase reporter, luminescence, overnight;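 active means inhibition of at least 50% at 20 µM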
HIF-2a inh: inhibitors of HIF-2a; 786-0 RCC cells HIF-2a reporter, luciferase luminescence, overnight; inhibition, % at 18.8 µM; 0.72% of 360,000 active; AID 624352;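 active means inhibition of the luminescence signal of 40% or more relative to plate controls, in a single-dose primary screen at 18.75 µM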
Mdm2 MdmX conf: Mdm2/MdmX (human) interaction inhibition, confirmed | shares compounds with HIF-2a inh | SaOS-2 split-luciferase Mdm2/MdmX complementation, luminescence | inhibition, % at 8 µM | 99% of 740 active | AID 504601;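 active means mean inhibition of the luminescence signal across two replicates at or above 26 percent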
Target sequence (O15151 whole entry, looked up): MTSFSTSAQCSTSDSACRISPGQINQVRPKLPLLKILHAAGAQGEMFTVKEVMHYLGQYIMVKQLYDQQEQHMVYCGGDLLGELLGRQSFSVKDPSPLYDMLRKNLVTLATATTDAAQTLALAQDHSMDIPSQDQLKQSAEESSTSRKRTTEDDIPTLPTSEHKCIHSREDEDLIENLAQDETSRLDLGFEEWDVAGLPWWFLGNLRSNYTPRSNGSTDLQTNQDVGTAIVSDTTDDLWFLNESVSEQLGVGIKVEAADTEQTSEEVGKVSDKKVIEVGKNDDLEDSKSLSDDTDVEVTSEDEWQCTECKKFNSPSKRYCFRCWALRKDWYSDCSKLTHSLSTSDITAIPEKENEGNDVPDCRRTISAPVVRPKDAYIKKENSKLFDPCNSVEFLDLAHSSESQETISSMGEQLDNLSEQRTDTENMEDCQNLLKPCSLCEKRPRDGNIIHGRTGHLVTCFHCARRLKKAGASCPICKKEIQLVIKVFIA
Target sequence (Q00987 whole entry, looked up): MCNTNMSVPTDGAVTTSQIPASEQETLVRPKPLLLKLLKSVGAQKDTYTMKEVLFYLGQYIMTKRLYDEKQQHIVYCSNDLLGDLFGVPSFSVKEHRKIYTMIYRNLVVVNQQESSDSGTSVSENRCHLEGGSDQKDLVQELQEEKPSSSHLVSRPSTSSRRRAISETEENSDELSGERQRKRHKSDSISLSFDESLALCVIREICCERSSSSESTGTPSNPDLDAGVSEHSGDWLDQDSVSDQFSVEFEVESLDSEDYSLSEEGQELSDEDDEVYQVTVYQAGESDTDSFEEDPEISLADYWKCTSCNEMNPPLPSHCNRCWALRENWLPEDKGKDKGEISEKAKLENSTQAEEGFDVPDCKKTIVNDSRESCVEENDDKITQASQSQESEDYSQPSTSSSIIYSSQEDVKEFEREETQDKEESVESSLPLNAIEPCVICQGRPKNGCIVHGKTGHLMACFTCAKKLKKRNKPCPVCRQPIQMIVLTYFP
HIF-2a inh conf: HIF-2a inhibition, single concentration confirmation | shares compounds with HIF-2a inh | 786-0 RCC cells, HIF-2a luciferase reporter luminescence, overnight | inhibition, % at 18.8 µM | 56% of 1,800 active | AID 651580;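 active means mean inhibition across four replicates of at least 40 percent at the single tested concentration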
HIF-1a counter: HIF-1a inhibition counter-screen for HIF-2a hits. shares compounds with HIF-2a inh. 72% of 1,800 active. MiaPaCa-2 HIF-1a luciferase reporter, desferoxamine, overnight. inhibition, % at 18.8 µM;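 active means mean inhibition of the reporter signal across four replicates at the single tested dose of 50% or more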
A number is an active result; - = inactive; . = no result shown. An excerpt weighted towards active compounds, which were near 4% of everything screened.

SMILES	TROY NFkB inh	MITF TRPM1 inh	EBV LMP1 NFkB	TWEAK-Fn14 inh	Peg3 prom inh	HIF-2a inh	HIF-2a inh conf	HIF-1a counter	others
CCN(CC)S(=O)(=O)c1cccc(NC(=O)Nc2cccc(C(F)(F)F)c2)c1	56	-	46	78	-	41	-	102	Mdm2 MdmX conf=95
CCCCOc1ccc(C(=O)Nc2cccc(C)n2)cc1	-	-	-	-	-	-	.	.
O=C1C=CC(=O)N1c1ccccc1N1C(=O)C=CC1=O	-	94	-	-	97	77	56	-
O=C(Cn1ncc(Cl)c(Cl)c1=O)NCC1CCCCC1	-	92	86	97	108	97	91	105
CCc1cccc(CC)c1NC(=O)/C(C#N)=C/c1ccccc1C(F)(F)F	-	89	-	83	107	92	97	102
O=c1cc(-c2ccccc2)oc2ccc3ccccc3c12	75	.	68	93	-	51	70	57
CCCOc1ccc(C(=O)c2ccccc2C(=O)OC2CCOC2=O)cc1OCCC (stereo not drawn)	-	-	-	-	-	-	.	.
CCc1ccc(S(=O)(=O)ON2C(=O)c3ccccc3C2=O)cc1	-	-	-	-	51	46	51	-
CSCCC(NC(=O)COc1ccccc1)C(=O)NCC1COc2ccccc2O1 (stereo not drawn)	-	-	-	-	-	-	.	.
O=C(CSc1nc2ccccc2s1)N1N=C(c2cccs2)CC1c1ccc(F)cc1 (stereo not drawn)	-	-	-	-	-	-	.	.
Cc1nc(S(=O)(=O)N(C)c2ccccc2)c(C#N)c(C)c1Cl	-	-	-	-	54	-	.	.	Mdm2 MdmX conf=103
Cc1c(C(=O)NCC2CCCO2)oc2ccc(S(=O)(=O)N3CC(C)CC(C)C3)cc12 (stereo not drawn)	-	.	-	-	-	39	-	57
CN(C)S(=O)(=O)c1cccc(NC(=O)COc2cccc3ccccc23)c1	-	-	-	-	-	-	.	.
COc1ccc(CNC(=O)Cn2cnc3c(=O)n(C)c(=O)n(C)c32)cc1	-	-	-	-	-	42	-	-
COc1cc(/C=C2/CCC/C(=C\c3cc(O)c(OC)c(Cl)c3)C2=O)cc(Cl)c1O	58	-	-	-	-	91	.	.	Mdm2 MdmX conf=103
CSc1nc(C(C)C)ccc1CNC(=O)CC(C)c1ccccc1 (stereo not drawn)	-	-	-	-	-	-	.	.
CS(=O)(=O)c1nc(-c2ccc(Br)cc2)cc(-c2ccccc2)c1C#N	63	-	-	-	113	97	-	100	Mdm2 MdmX conf=103
O=[N+]([O-])c1ccc(NC(=S)NCCc2ccc(Cl)cc2)cc1	57	-	-	60	-	-	.	.	Mdm2 MdmX conf=97
Cc1cc(C)c(C(CC(=O)c2cccs2)C(C#N)C#N)c(C)c1 (stereo not drawn)	-	-	-	66	-	76	-	102
CS(=O)c1nc(-c2ccc(Br)cc2)cc(-c2ccccc2)c1C#N (stereo not drawn)	74	78	-	56	106	88	-	98
Cn1cc(CN2CCC(C(=O)NC(c3ccc(F)cc3)c3ccc4ccccc4n3)CC2)c2ccccc21 (stereo not drawn)	-	.	.	-	101	92	-	106
O=C1CN(c2ccccc2)C(=S)N1C(=O)c1ccc(Br)cc1	-	-	-	-	-	-	.	.
c1cnc2nc(-c3ccc4c(c3)OCO4)cn2c1	-	-	-	-	-	-	.	.
COc1cccc2[nH]c3c(N4CCCCC4)ncnc3c12	-	-	-	-	-	-	.	.
COC(=O)c1ccc(-n2ccnc2)cc1	-	-	-	-	-	-	.	.
SMILES	TROY NFkB inh	MITF TRPM1 inh	EBV LMP1 NFkB	TWEAK-Fn14 inh	Peg3 prom inh	HIF-2a inh	HIF-2a inh conf	HIF-1a counter	others
O=C(Nc1ccccc1)Nc1ncc(C(F)(F)F)cc1Cl	-	.	-	-	-	-	.	.
CCCOc1ccc(OCCN2CCCC(C)C2)cc1 (stereo not drawn)	-	-	-	-	-	-	.	.
CCCc1ccc(-c2ccc(/C=C/C(=O)O)cc2)nc1	-	86	75	94	-	87	89	91
O=c1c2c3nc4ccccc4nc3n(Cc3ccccc3)c2ncn1Cc1ccco1	-	-	-	-	76	44	-	78
c1ccc(COc2cccc(CN3CCc4ccccc4C3)c2)cc1	-	-	-	-	-	-	.	.
CCOC(=O)COc1ccc(S(=O)(=O)N2CCN(c3ccccc3)CC2)cc1	-	-	-	-	-	67	-	-
O=C(Nc1ccc(F)cc1)Nc1cc(OCC(F)(F)F)cc(OCC(F)(F)F)c1	53	81	-	54	-	-	.	.	Mdm2 MdmX conf=93
COc1ccc2nc(-c3ccc(N)cc3)[nH]c2c1	-	-	-	-	-	70	80	-
CC1=C(c2ccccc2)C(O)(c2ccccc2)C(C)C1=O (stereo not drawn)	-	-	-	-	-	-	.	.
COc1cc(CNC2CCCC2)cc(Cl)c1OCc1ccccc1Cl	-	82	-	-	94	82	-	107
COc1cc(Br)cc(/C=C/c2ccc3cccc(O)c3n2)c1OC	-	-	-	-	-	-	.	.
CCOC(=O)N1CCN(C(=O)C2CCN(S(=O)(=O)c3ccc(Cl)cc3)CC2)CC1	-	-	-	-	-	-	.	.
CCc1ccc(-c2nc(CS(=O)CC(=O)NCc3ccco3)c(C)o2)cc1 (stereo not drawn)	-	-	-	76	-	70	-	69
CC(C)(C)C(=O)N1CCN(c2ccnc3cc(Cl)ccc23)CC1	-	-	-	-	-	-	.	.
c1nc(NCc2ccc3c(c2)OCO3)c2cc(-c3ccoc3)ccc2n1	-	-	49	83	-	-	.	.	Mdm2 MdmX conf=88
Cc1ccc(S(=O)(=O)NCc2cc(=O)n(C)c(=O)n2C)cc1C	-	-	-	-	-	-	.	.
O=[N+]([O-])c1ccc(O)c2ncccc12	-	-	-	-	-	-	.	.
O=C(Nc1ccc(OC(F)(F)F)cc1)N1CCN(c2ccnc3cc(Cl)ccc23)CC1	-	-	-	-	-	43	-	-
CCn1c(C)nc2cc(-c3nc4n(n3)Cc3ccccc3-4)ccc21	.	98	86	105	114	91	.	.	Mdm2 MdmX conf=100
